Measurements as given in PubChem BioAssay (NCI).
About 83,000 compounds went through this panel and 20% of them were active in at least one assay; those are over-represented in the sample as a whole.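 Single-concentration screen, 48 h exposure, 96-well plates. Endpoint: percent growth. Below 10 = active.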 Values without a mark were called inactive. The source made the active and inactive calls.

tested on: MDA-MB-468 breast; assay: NCI-60 one-dose screen, 48 h (100 = growth as untreated, 0 = no growth, -100 = all killed); settings: 10 µM unless noted

Row | SMILES | growth
1 | Cn1cc(-c2csc(-c3cn(CCCN4CCOCC4)c4ccccc34)n2)c2cccnc21 | 65.1%
2 | N#Cc1c(NC(=O)c2cccc(C(F)(F)F)c2F)sc2c1CCC(=O)C2 | -32% (active)
3 | Cn1cc(-c2nc(-c3c[nH]c4c(Cl)nccc34)cs2)c2cc(Br)ccc21 | 19.9%
4 | COc1cccc(-c2nn(-c3ccccc3)cc2-c2ccnc(NCCCNC(=O)Nc3ccc(Cl)c(Cl)c3)c2)c1 | -42.9% (active)
5 | [2H]C1([2H])CCN(C(=O)C2CC2)c2cc(NS(=O)(=O)c3ccc(-c4cccc(C(N)=O)c4)cc3)ccc21 | -5.25% (active)
6 | CC1(C)CC[C@]2(C(=O)O)CC[C@]3(C)[C@H](CC[C@@H]4[C@@]5(C)CCC(=O)C(C)(C)[C@@H]5CC[C@]43C)[C@H]2[C@H]1OC(=O)C(F)(F)F | -71% [100 µM] (active)
7 | COc1cc(/C=C/C(=O)c2ccc(C)cc2)ccc1Oc1nc(NCCO)nc(N2CCOCC2)n1 | 27.2%
8 | Cc1ccc2nc(-c3ccc(N=Cc4ccccc4O)cc3)sc2c1 | 86.4%
9 | Cc1ccc(NC(=O)c2sc3nc(C)c(C(O)c4ccccc4)cc3c2N)cc1 (stereo not given) | 18.6%
10 | O=C(O)/C=C(\c1nc2ccc([N+](=O)[O-])cc2[nH]1)c1cc(Cl)ccc1O | -2.53% (active)
11 | COc1cccc2cc(-c3nc(C4CCC(C(=O)O)CC4)n4ncnc(N)c34)[nH]c12 (stereo not given) | -22.3% (active)
12 | CC/C(=C(\CC)c1ccc(OCCN(CC)CC)cc1)c1ccc(OCCN(CC)CC)cc1 | 0.372% (active)
13 | CC[C@]12C=CCN3CC[C@]4(C(=C(C(=O)OC)C1)Nc1cc5c(cc14)[C@@H]1[C@H](O5)[C@@H](O)[C@@]4(CC)CC(C(=O)OC)=C5Nc6cc(OC)ccc6[C@@]56CCN1[C@@H]46)[C@@H]32 | -36.8% (active)
14 | CCN(CC)CCNc1ccc(CO)c2sc3ccccc3c(=O)c12 | -41.4% (active)
15 | CCOc1cc(N)ccc1C(=O)NCCCN(CC)CC | 85%
16 | O=C(c1ccc(F)c(F)c1Nc1ccc(I)cc1F)N1CC(O)([C@@H]2CCCCN2)C1 | 25.2%
17 | C#CC#CC#CC#CC#CC#CC#CC#CCC1OCC(COC(=O)O[C@@H](C(=O)O[C@H]2C[C@@]3(O)[C@@H](OC(=O)c4ccccc4)[C@@H]4[C@]5(OC(C)=O)CO[C@@H]5C[C@H](O)[C@@]4(C)C(=O)[C@H](OC(C)=O)C(=C2C)C3(C)C)[C@@H](NC(=O)c2ccccc2)c2ccccc2)O1 (stereo not given in full) | -22.4% (active)
18 | O=C1CSC(=S)N1/N=C/c1ccc(Cl)s1 | 105%
19 | C#CCNC(=O)c1cccc2c1cc(C)n2-c1nc2c(c(NCc3ccccc3)n1)CCCC2 | -50.9% (active)
20 | O=[N+]([O-])c1cccc(SSc2cccc([N+](=O)[O-])c2)c1 | 109%

Row | SMILES | growth
21 | CCN(CC)c1ccc(CNc2cc(C)nc3ccc(OC)cc23)cc1 | 2.98% (active)
22 | Nc1nc(Cl)cc(Cl)n1 | 99.4%
23 | COc1cc(/C=N/Nc2ccccc2F)cc(OC)c1OC | 97%
24 | OCC1OC(n2cnc3c(=S)nc[nH]c32)C(O)C1O (stereo not given) | -6.42% (active)
25 | CCOC(=O)C1=C(C)n2nc(CC#N)c(C#N)c2NC1c1ccc(CC)cc1 (stereo not given) | 114%
26 | N#C/C(=C\c1ccc(Br)cc1)n1nnc2cccc(F)c21 | -0.554% (active)
27 | Nc1c(Br)cc2c(c1Br)Cc1cc(Cl)ccc1-2 | -5.33% (active)
28 | CC(C)NC(=O)OCc1c(COC(=O)NC(C)C)c(-c2ccc(Cl)c(Cl)c2)n2c1SCC2 | -73.9% (active)
29 | CC1(C)N=C(N)N=C(N)N1c1ccc(OCC(=O)Nc2ccccc2)c(Cl)c1 | 56.8%
30 | CN1[C@@H]2CC[C@H]1/C(=C\c1ccccc1)C(=O)/C2=C/c1ccccc1 | 16.2%
31 | O=C(CC(C(=O)c1ccccc1)N1CCOCC1)c1ccccc1 (stereo not given) | 101%
32 | COc1cc2cc(NCc3ccc(Cl)cc3)nc(C)c2cc1OC | 63.4%
33 | COc1cc(C(=O)/C(C)=C/c2c[nH]c3ccccc23)cc(OC)c1OC | 11.4%
34 | C=C(C)[C@@H]1CC[C@]2(C(N)=O)CC[C@]3(C)[C@H](CC[C@@H]4[C@@]5(C)CCCNC(C)(C)[C@@H]5CC[C@]43C)[C@@H]12 | 78.3%
35 | COc1cc2c3cc1Oc1c(OC)c(OC)cc4c1C(Cc1ccc(O)c(c1)Oc1ccc(cc1)CC3N(C)CC2)N(C)CC4 (stereo not given) | -72.3% (active)
36 | Clc1ccc(CCC(Cn2ccnc2)Sc2c(Cl)cccc2Cl)cc1 (stereo not given) | 36.9%
37 | CCC(=O)Oc1ccc(OC)cc1 | 106%
38 | Clc1ccc(/C=C/c2nc(N3CCOCC3)c3nc(Cl)c(Cl)cc3n2)cc1 | 102%
39 | O=C(c1ccc(Cl)cc1)N1CCCCC1 | 101%
40 | CNC(=O)c1cc(COc2nnc(Nc3ccc(Cl)cc3)c3ccoc23)ccn1 | 65%
